Where “and” joins values, the source holds several entries; their conditions need not be identical. Identical values can stand only once. Records with an inconclusive call do not appear. A call without a number means that no potency is given here. Calls of active or inactive are those of the source. Calls follow the shape of the dose curve; as a rule, active = well fitted cell-killing curve with a large enough effect; inconclusive = small, poorly fitted or top-dose-only effect, or effect the other way; inactive = no such curve, though single readings can be large or run the other way.
experiment: Viability qHTS for spleen associated tyrosine kinase inhibitor (SYKi) naive MV4-11 cells (AID 1963823); details: MV4-11 AML viability, CellTiter-Glo luminescence, 72 h; series mostly up to 45 µM; also: nearly all actives have a fitted effect of over 40% in size
Source text: Department of Medicine, Hematology/Oncology
University Hospital Frankfurt, Germany.
Trials have shown promising clinical activity of the selective SYK inhibitor entospletinib in patients with high expressing HOXA9/MEIS1 acute leukemias. As the development of resistance mechanisms is a common problem in the use of targeted drugs, we performed a chemical library screen to identify drug sensitivities in SYK inhibitor resistant AML cells. […] Glucocorticoids are potent immunosuppressants which work in part by inhibiting the transcription of cytokine genes.
Described herein is a viability screen to look for activity in the SYK inhibitor naive cell line against four NCATS compound libraries (MIPE 5.0, NPC, NPACT, and Kinase) totaling 11372 compounds. Active hits were reacquired for confirmation and further secondary assay testing.
SEQUENCE No. (e.g., 1, 2, 3, etc.); […] (e.g., Cells, Incubation, Reagent, etc.); VALUE; DESCRIPTION.
1; Media; 2uL; white, solid-bottom Corning assay plate.
2; Compounds; 23nL; Echo acoustic dispenser.
3; Cell; 5uL; 500 cells per well.
4: Incubation; 72hr; 37 C, 5% CO2, 95% humidity.
5; Reagent; 3uL; CellTiter-Glo reagent (Promega).
6; Incubation; 10min; room temperature.
7; Detection; Luminescence; ViewLux plate reader (PerkinElmer).
NOTES (numbers refer to Sequence numbers above
1. Quantitative high-throughput screening (qHTS) of small molecule compounds was conducted on naive SYKi MV4-11 cell line.
2. Twenty-three nanoliter of small molecule compounds were added to each assay plates using the Echo acoustic dispenser (Beckman Coulter).
3. Cells were seeded into the assay plates at a final density of 500 cells in 5uL of media per well using the Multi-drop Combi dispenser.
4. Plates were covered with stainless steel gasketed lids and incubated for 72 hours at standard cell culture conditions.
5. Viability was assessed by adding 3uL of CellTiter-Glo detection reagent (Promega).
6. Plates were covered with gasket lids and incubated for 10 minutes at room temperature.
7. Luminescence was measured on a ViewLux plate reader (PerkinElmer).
Potency is read from the fitted curve at half-maximal effect.

**Q.** With `Cc1cc(=O)[nH]c(=S)[nH]1` as the molecule, how does the Potency read?
**A.** The Potency was “inactive”.

**Q.** With `CC1(C(=O)O)CCCC2(C)C3CCC4CC3(CCC12)CC4=O` (stereo not given) as the molecule, how does the Potency read?
**A.** Its Potency is 13 µM (active).

**Q.** With `CC(C)Cn1cnc2c1c(=O)n(C)c(=O)n2C` as the molecule, how does the Potency read?
**A.** Its Potency is “inactive”.

**Q.** Which Potency does the source give for `CC(=O)/C=C/C1(O)C(C)=CC(=O)CC1(C)C` (stereo not given) here?
**A.** Its Potency is “inactive”.

**Q.** For `CC(C)(O)C1CC=C(C(=O)OCC2OC(Oc3c(O)cc(C(=O)O)cc3O)C(O)C(O)C2O)CC1` (stereo not given), which Potency is on record?
**A.** Its Potency is “inactive”.

**Q.** With `C=C1CCC[C@]2(C)C=C3OC(=O)C(C)=C3C[C@@H]12` as the molecule, how does the Potency read?
**A.** The Potency was “inactive”.

**Q.** For `CCC(C)(NC(=O)C(CCC(N)=O)NC(=O)C1CC(O)CN1C(=O)C(C)(C)NC(=O)C(C)(C)NC(=O)C(CC(C)C)NC(=O)CNC(=O)C(NC(=O)C(C)(C)NC(=O)C(C)(C)NC(=O)C(C)(C)NC(=O)C(Cc1ccccc1)NC(C)=O)C(C)C)C(=O)N1CC(O)CC1C(=O)NC(C)(C)C(=O)NC(CO)Cc1ccccc1` (stereo not given), which Potency is on record?
**A.** The Potency was 1.74 µM (active).

**Q.** Which Potency does the source give for `CC(=O)OC1C(O)C(C)(O)C(/C=C/C(=O)O)C2(C)CCCC(C)(C)C12` (stereo not given) here?
**A.** Its Potency is “inactive”.

**Q.** With `CC(/C=C/C1(O)C2(C)COC1(C)CC(=O)C2)O[C@@H]1O[C@H](CO)[C@@H](O)[C@H](O)[C@H]1O` (stereo not given in full) as the molecule, how does the Potency read?
**A.** The Potency was “inactive”.

**Q.** Which Potency does the source give for `O=C(NCCN1CCC(n2c(=O)[nH]c3ccccc32)CC1)c1cc2cc(F)ccc2[nH]1` here?
**A.** Its Potency is 18.4 µM (active).

**Q.** For `COc1cc(C2OCC3C(c4ccc(OC5OC(CO)C(O)C(O)C5O)c(OC)c4)OCC23)ccc1O` (stereo not given), which Potency is on record?
**A.** The Potency was “inactive”.

**Q.** With `Cc1cccc(-c2[nH]c(C(C)(C)C)nc2-c2ccc3c(c2)OCO3)n1` as the molecule, how does the Potency read?
**A.** The Potency was 2.35 µM (active).

**Q.** For `CC(=O)OCC(=O)[C@@]1(O)CC[C@H]2[C@@H]3CCC4=CC(=O)CC[C@]4(C)[C@H]3C(=O)C[C@@]21C`, which Potency is on record?
**A.** Its Potency is “inactive”.

**Q.** Which Potency does the source give for `COc1cc(C(CO)CO[C@@H]2O[C@H](CO)[C@@H](O)[C@H](O)[C@H]2O)ccc1O` (stereo not given in full) here?
**A.** The Potency was “inactive”.

**Q.** With `OCCc1ccc(O[C@@H]2O[C@H](CO)[C@@H](O)[C@H](O)[C@H]2O)c(O)c1` as the molecule, how does the Potency read?
**A.** Its Potency is “inactive”.

**Q.** Which Potency does the source give for `COc1cc2ncnc(-n3nc(-c4ccccn4)nc3N)c2cc1OC` here?
**A.** Its Potency is 796 nM (active) and 1.48 µM (active).

**Q.** With `Cc1cn2c(n1)Cc1ccc(Cl)cc1C(c1ccc(N)cc1)=N2` as the molecule, how does the Potency read?
**A.** Its Potency is 14.6 µM (active).

**Q.** With `COc1cc2nccc(Oc3ccc(NC(=O)Nc4ccc(F)cc4F)c(F)c3)c2cc1OC` as the molecule, how does the Potency read?
**A.** Its Potency is 0.0231 µM (active).

**Q.** For `CCC(=O)N[C@H]1CC[C@H](C(=O)N(C)c2ccc(-c3nc4ccccc4o3)cc2)C1`, which Potency is on record?
**A.** The Potency was 14.8 µM (active).

**Q.** Which Potency does the source give for `CC1CCC2(C(=O)O)CCC3(C)C(=CCC4C5(C)CCC(O)C(C)(C(=O)O)C5CCC43C)C2C1(C)O` (stereo not given) here?
**A.** Its Potency is “inactive”.

**Q.** With `C[C@]12CCCN1CC1=NNC(=O)c3cc(F)cc4[nH]c2c1c34` as the molecule, how does the Potency read?
**A.** Its Potency is 2.63 µM (active).

**Q.** For `CCC[C@H](Nc1nc(-c2ccc(NC(=O)NCC)c(OC)c2)ncc1C)c1cccnc1`, which Potency is on record?
**A.** Its Potency is 0.0742 µM (active).

**Q.** Which Potency does the source give for `C=C1C(=O)O[C@H]2C[C@H](C)C(/C=C/C(C)=O)=CC[C@H]12` here?
**A.** The Potency was 1.18 µM (active).

**Q.** With `COC(=N)c1nc2ccc3ncnc(Nc4ccc(F)cc4Br)c3c2s1` as the molecule, how does the Potency read?
**A.** The Potency was 1.46 µM (active).

**Q.** Which Potency does the source give for `COc1ccc(CCc2nc3cc(-c4c(C)noc4C)ccc3n2C[C@H](C)N2CCOCC2)cc1Cl` here?
**A.** Its Potency is 7.31 µM (active).

**Q.** For `Nc1nccc(Oc2ccc(NC(=O)c3c[nH]cc(-c4ccc(F)cc4)c3=O)cc2F)c1Cl`, which Potency is on record?
**A.** The Potency was 0.0295 µM (active).

**Q.** With `CCC1(c2ccccc2)C(=O)NCNC1=O` as the molecule, how does the Potency read?
**A.** The Potency was “inactive”.

**Q.** Which Potency does the source give for `OC(CCN1CCCCC1)(c1ccccc1)C1CC2C=CC1C2` (stereo not given) here?
**A.** The Potency was “inactive”.

**Q.** For `CC(=O)[C@@H]1C[C@H](C(C)(C)O[C@@H]2O[C@H](CO)[C@@H](O)[C@H](O)[C@H]2O)CC[C@@]2(CO)OC(=O)C[C@@H]12`, which Potency is on record?
**A.** Its Potency is “inactive”.

**Q.** Which Potency does the source give for `O=C(OOC(=O)c1ccccc1)c1ccccc1` here?
**A.** The Potency was “inactive”.

**Q.** Which Potency does the source give for `C=C1C[C@]23C[C@H]1CC[C@H]2[C@]1(C)CCC[C@@](C)(C(=O)O)[C@H]1[C@@H]3C(=O)O` here?
**A.** The Potency was “inactive”.

**Q.** With `FC(F)(F)c1ccc(Nc2nc3ccc(Oc4ccnc(-c5ncc(C(F)(F)F)[nH]5)c4)cc3[nH]2)cc1` as the molecule, how does the Potency read?
**A.** Its Potency is 1.64 µM (active).

**Q.** With `OC[C@H]1O[C@@H](OCCc2ccc(O)cc2)[C@H](O)[C@@H](O)[C@@H]1O` as the molecule, how does the Potency read?
**A.** Its Potency is “inactive”.

**Q.** With `CC(NC(=O)C(O)C(C)C)C(=O)NC1C(=O)N(C)CCc2ccccc21` (stereo not given) as the molecule, how does the Potency read?
**A.** Its Potency is “inactive”.

**Q.** With `COC(=O)[C@H](Cc1ccc([N+](=O)[O-])cc1)NC(=O)c1cccc2ccccc12` as the molecule, how does the Potency read?
**A.** The Potency was 5.8 µM (active).

**Q.** Which Potency does the source give for `O=C1CCC[C@@H]2[C@H]3CCC[N+]4([O-])CCC[C@@H](CN12)[C@@H]34` (stereo not given in full) here?
**A.** The Potency was “inactive”.

**Q.** With `COc1cc([C@@H]2c3cc4c(cc3[C@@H](O[C@@H]3O[C@@H]5CO[C@@H](C)O[C@@H]5[C@H](O)[C@@H]3O)[C@H]3COC(=O)[C@H]23)OCO4)cc(OC)c1O` as the molecule, how does the Potency read?
**A.** Its Potency is 0.59 µM (active).

**Q.** Which Potency does the source give for `O=c1cc(-c2cccc(O)c2)oc2c(O)c(O)ccc12` here?
**A.** Its Potency is 14.6 µM (active).

**Q.** Which Potency does the source give for `CCC[C@@H]1C[C@@H](C(=O)N[C@@H]([C@H]2O[C@H](SC)[C@H](OP(=O)(O)O)[C@@H](O)[C@H]2O)[C@H](C)Cl)N(C)C1` here?
**A.** Its Potency is “inactive”.

**Q.** For `C[C@@H](OC[C@@]1(c2ccccc2)CC[C@]2(CCC(=O)N2)CN1)c1cc(C(F)(F)F)cc(C(F)(F)F)c1`, which Potency is on record?
**A.** The Potency was 7.42 µM (active).

Reference: PubChem BioAssay (NCATS)
